Screening data: PubChem BioAssay, several laboratories
CSC inhib: cancer stem cell inhibition; cancer stem cell-like cells viability, luminescence; inhibition, % at 7.5 µM; actives 1.1% (n = 300,000); in the data active = inhibition above about 75%; tested in HMLE shEcad cells
PP1 inh: blocks human PP1-alpha phosphatase, a PP5 counter-screen; P62136; actives 0.9% (n = 320,000); inhibition, % at 6.7 µM; purified PP1alpha, OMFP fluorescence;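 active = inhibition above the mean inhibition of all tested compounds plus 3 SD, computed separately for each screening campaign, cut at about 15% in these data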
Target sequence (P62136 whole entry, looked up): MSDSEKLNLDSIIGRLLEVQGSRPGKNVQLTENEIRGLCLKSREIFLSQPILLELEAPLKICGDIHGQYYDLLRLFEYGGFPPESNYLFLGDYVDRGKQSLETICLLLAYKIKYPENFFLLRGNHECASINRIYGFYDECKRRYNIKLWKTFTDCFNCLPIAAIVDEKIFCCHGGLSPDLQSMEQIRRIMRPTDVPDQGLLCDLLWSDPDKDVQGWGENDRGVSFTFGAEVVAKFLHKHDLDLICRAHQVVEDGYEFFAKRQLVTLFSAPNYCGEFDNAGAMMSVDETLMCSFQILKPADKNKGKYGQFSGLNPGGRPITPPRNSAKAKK
PP5 primary: inhibitors of human protein phosphatase 5 (PP5). actives 0.18% (n = 320,000). AID 1987. inhibition, % at 6.7 µM. P53041. purified PP5c, OMFP substrate fluorescence;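 active = inhibition above the campaign's mean inhibition across all tested compounds plus 3 SD, cut at about 9.5% in these data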
Beta apoptosis: beta cell apoptosis inhibition; actives 0.8% (n = 300,000); INS-1E cytokine-induced death, ATP luminescence, 48 h; percent of positive-control rescue, neutral wells zero; protection from apoptosis, % (no concentration beside the values);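 active = Every replicate reaches about 75%, or at least half do and their mean reaches it too, limit read from the data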;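 also: higher means more ATP so stronger rescue from cytokine killing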
SKKanGAS inh: blocks kanamycin growth of S. pyogenes SKKanGAS strain; BacTiter-Glo, 6 h; inhibition, % at 7.5 µM; actives 1.3% (n = 300,000); AID 1662;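 active = mean replicate score, as percent of positive control median, at least 50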;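 also: strain carries kanamycin resistance gene driven by streptokinase promoter and grows in 40 µg/ml kanamycin; loss of luminescence reflects streptokinase promoter inhibition or plain growth inhibition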
Numbers stand for hits; 0 = inactive; - = no result given. Hits are enriched below; roughly 3.1% of the tested compounds scored in any of these assays.

SMILES	CSC inhib	PP1 inh	PP5 primary	Beta apoptosis	SKKanGAS inh
Cc1cc(SCC(=O)c2cccs2)n2nc(C)c(-c3ccc(Cl)cc3)c2n1	78	0	0	0	0
CC(C)c1ccc(OCC(=O)Nc2cccc(C(=O)Nc3ccccc3C(=O)O)c2)cc1	0	0	0	0	0
O=c1oc2ccccc2cc1-c1nc2c(s1)CCc1ccccc1-2	0	0	0	0	0
COc1cc(/C=N/NC(=O)c2ccc(CN(C)S(=O)(=O)c3ccc(C)cc3)cc2)ccc1O	78	0	0	0	0
Cc1cccc(C(=O)OCC(=O)NC(=O)c2ccccc2)c1O	0	0	0	0	0
COc1cc(OC)c(/C=N/NC(=O)COc2cccc3cccnc23)c(OC)c1	0	0	0	0	0
Oc1ccc(Br)cc1-c1n[nH]c(=S)n1Cc1ccccc1	0	0	0	0	0
Nc1c(N(CCC2=CCCCC2)C(=O)COc2ccc(F)cc2)c(=O)[nH]c(=O)n1Cc1ccccc1	0	0	0	97	-
COc1cccc(C(=O)N/N=C/c2ccc(OC3CSC3)cc2)c1	0	0	0	0	0
CC(=O)Nc1ccc(NC(=O)CSc2nnc3ccc(-c4ccc(F)cc4)nn23)cc1	0	0	0	0	0
O=C(O)c1ccc(CSc2nnc(-c3ccc(Cl)cc3)o2)cc1	0	0	0	0	0
Cn1c(SCC(=O)N/N=C/c2ccc([N+](=O)[O-])s2)nnc1-c1ccc(Cl)cc1	0	0	0	89	0
COc1cccc(NC(=O)COC(=O)CCn2c(C)csc2=O)c1	0	0	0	0	0
O=C(C1=C[C@H](c2ccc(C(F)(F)F)cc2)C[C@H](OCc2ccc(CO)cc2)O1)N1CCN(Cc2ccc3c(c2)OCO3)CC1	80	0	0	0	0
CC1=[N+](C)c2ccc3ccccc3c2C1(C)C	103	0	0	99	0
CN1CCN(C2Cc3cc(Cl)ccc3Sc3cc(F)ccc32)CC1 (stereo not given)	101	0	0	-	0
Cc1c(C)n(Cc2ccccc2)c2ccc(C(=O)OCCN(C)C)cc12	85	0	0	0	0
Cc1ccc(C(=O)OCC(=O)N(CC(C)C)c2c(N)n(Cc3ccccc3)c(=O)[nH]c2=O)o1	0	0	0	-	0
Cc1cc(C)cc(Oc2cc(NC(=O)c3cn(C)nc3C)cc([N+](=O)[O-])c2)c1	-	0	0	104.2	0
Cc1ccn2c(NC(C)(C)C)c(-c3cccs3)nc2c1	0	0	0	0	0
O=C(O)c1ccc(NS(=O)(=O)c2cccc(S(=O)(=O)c3ccc(Cl)c(Cl)c3)c2)cc1	0	0	0	0	0
COc1ccc(/C=C/c2ccc3cccc(O)c3n2)c(OC)c1OC	0	0	0	0	105
COc1ccccc1NC(=O)Nc1nc(CC(=O)N2CCN(c3ccccc3OC)CC2)cs1	-	0	0	0	59
CC(=O)Nc1ccc(NC(=O)C2C3C=CC(C3)C2C(=O)O)cc1 (stereo not given)	0	0	0	0	0
CC(C)(C)c1ccc(C(=O)NC(=S)NNC(=O)c2cccs2)cc1	0	0	0	0	104
SMILES	CSC inhib	PP1 inh	PP5 primary	Beta apoptosis	SKKanGAS inh
c1ccc(Oc2ccc(-c3ccn[nH]3)cc2)cc1	0	0	0	0	0
O=C(NNC(=O)c1cccs1)c1ccco1	0	0	0	0	0
Nc1cc2c(cc1O)CCCC2	0	0	0	0	0
O=[N+]([O-])c1ccc(N/N=C/c2c[nH]c3ccccc23)c(S(=O)(=O)Nc2ccc(Cl)cc2)c1	101	0	0	0	77
CCCCCCc1cc2cc(C(N)=O)c(=N)oc2cc1O	0	0	0	0	0
COC(C(=O)Nc1ccnn1C1CCN(Cc2nccs2)CC1)c1ccccc1 (stereo not given)	0	0	0	-	51
COc1nc(Nc2nc3ccccc3c(=O)[nH]2)nc2ccc(C)cc12	125.5	0	0	97.1	85.2
COc1ccc(C(=O)NC(=S)Nc2cccc(NC(=O)c3ccco3)c2)cc1[N+](=O)[O-]	0	0	0	0	0
CN(C1=C(NC(=O)c2ccccc2)C(=O)c2ccccc2C1=O)C1CCS(=O)(=O)C1 (stereo not given)	0	0	0	97	0
O=C(O)c1cccc(S(=O)(=O)Nc2cccc(S(=O)(=O)N3CCCC3)c2)c1	-	0	0	0	-
Nc1ccc(N(c2ccccc2)c2ccc(N)cc2)cc1	90.0	17.1	0	-	0
COc1cccc(NC(=O)CN2C(=O)NC3(CCCc4ccccc43)C2=O)c1 (stereo not given)	-	0	0	-	-
O=c1[nH]cnc2c1c(-c1ccccc1)cn2-c1ccccc1	0	0	0	0	0
CCC[N+]1(CC#CCC(c2ccccc2)c2ccccc2)CCCCC1	0	0	0	105	0
CCOC(=O)c1sc(NC(=O)CNCc2ccccn2)c(C(=O)OCC)c1C	0	0	0	0	88
CCOC(=O)/C=C/C(=O)N1CCN(C(=O)/C=C/C(=O)OCC)CC1	0	0	0	0	0
CCOc1ccccc1N=C1SC(CC(=O)Nc2ccc(OC)cc2OC)C(=O)N1CCC1=CCCCC1 (stereo not given)	0	0	0	76	0
COC(=O)c1ccc(/C=C/c2c(-c3ccc(OC)cc3)oc3ccc(N4CCOCC4)cc23)cc1	109	0	0	0	0
COc1cc(OC)cc(C(=O)NNC(=S)NC(=O)c2cccnc2)c1	0	0	0	0	0
O=S(=O)(Nc1ccc(-c2nnc(SCc3ccc(Cl)cc3)o2)cc1)c1ccccc1	92	0	0	0	0
CCOC(=O)c1c(C)[nH]c(C(=O)OCC(=O)NC(C)(C)C)c1C	0	0	0	86	0
CCCCCCc1cc2cc(C(=O)Nc3cccc(OC)c3)c(=O)oc2cc1O	-	0	0	99	0
O=c1[nH]c(/C(Cl)=C/c2c(F)cccc2Cl)nc2cc(Cl)ccc12	0	0	0	0	0
O=C(NC(=S)N1CCN(c2c(Cl)cccc2[N+](=O)[O-])CC1)c1cccs1	0	0	0	0	76
CC(C)(C)c1ccc(NNC(=O)C2CCC2)cc1	0	0	0	109	0
SMILES	CSC inhib	PP1 inh	PP5 primary	Beta apoptosis	SKKanGAS inh
CC(C)(C)OC(=O)N1Cc2[nH]c3ccccc3c2C[C@@H]1C(=O)O	0	0	0	0	-
COc1ccc(OCC(=O)Nc2c3c(nn2-c2ccc(OC)cc2)CS(=O)(=O)C3)cc1	0	0	0	0	0
CC1CN(CC(O)COc2ccc(C(C)C)cc2)CC(C)O1 (stereo not given)	0	0	0	0	0
O=C(/C(N=Nc1cccc(C(F)(F)F)c1)=C(/O)c1cccs1)C(F)(F)F	140	0	0	0	0
Cc1ccc(-c2cc3c(nn2)-c2ccccc2C3=O)cc1	0	0	0	0	0
CC(C)Cc1ccc(CN2CCCC(NC(=O)CSc3nncn3C)C2)cc1 (stereo not given)	0	0	0	0	0
C/C(=N\Nc1nc2ccccc2s1)c1cccs1	0	0	0	0	50
C[C@@H](N)C(=O)NC[C@H]1CC[C@H](C(=O)N[C@@H](Cc2ccccc2)C(=O)O)CC1	0	-	-	0	0
COc1ccc(-c2nc(-c3cccs3)c(-c3cccs3)[nH]2)cc1O	0	0	0	0	61
CC(C)c1nc2ccc(Br)cn2c1NC1CCCC1	0	0	0	0	0
